This is a sample that favours compounds with a hit; in the whole collection about 3.5% have one here.
TEAD-YAP inh = TEAD-YAP interaction inhibition; inhibition, % at 9.12 µM; AID 1259422; actives 1.4% (n = 640,000); HEK-TIYL cells, TEAD-Gal4/YAP UAS-luciferase luminescence; in the data active means inhibition above about 32%;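 further: 0% = median of test compound wells and 100% = reference inhibitor wells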
GPR151 ag = activators of human GPR151 | Q8TDV0 | PathHunter beta-arrestin GPR151 cells, luminescence | activation, % at 11.2 µM | actives 1% (n = 650,000) | AID 1508602; in the data active means activation above about 4.9%;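 further: 0% = median of compound wells and 100% = cells with positive control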
Target sequence (Q8TDV0 whole entry, looked up): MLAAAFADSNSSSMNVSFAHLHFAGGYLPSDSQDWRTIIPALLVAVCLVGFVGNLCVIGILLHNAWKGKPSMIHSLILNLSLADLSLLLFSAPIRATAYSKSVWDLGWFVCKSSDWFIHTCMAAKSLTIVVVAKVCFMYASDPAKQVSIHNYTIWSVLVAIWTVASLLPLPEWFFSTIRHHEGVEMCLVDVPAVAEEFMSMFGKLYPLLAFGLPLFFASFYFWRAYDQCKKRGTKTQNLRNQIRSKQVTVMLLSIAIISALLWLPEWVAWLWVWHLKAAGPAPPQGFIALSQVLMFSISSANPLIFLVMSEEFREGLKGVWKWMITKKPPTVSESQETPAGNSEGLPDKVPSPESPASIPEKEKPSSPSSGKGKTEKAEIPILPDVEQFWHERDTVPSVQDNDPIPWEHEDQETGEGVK
MITF primary = human MITF inhibition, primary screen; AlphaScreen MITF homodimerization, bead proximity signal; inhibition, % at 2.6 µM; actives 0.91% (n = 650,000); in the data active means inhibition above about 50%;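 further: 0% = vehicle wells with protein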
FBW7 act = activators of human E3 ligase FBW7. AID 1259310. actives 0.13% (n = 650,000). AlphaScreen FBW7–phospho-cyclin E peptide binding, activator screen. normalized activity (activation), % at 26.1 µM; in the data active means normalized activity above about 1.9%;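 further: purified mutant Fbw7 with reduced substrate affinity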
GPR151 conf act = human GPR151 activation, confirmation screen | GPR151 PathHunter beta-arrestin cells, luminescence, 90 min; % of EA-reagent control over plate median | shares compounds with GPR151 ag | activation, % at 11.2 µM | 6,700 tested, under 10 active;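 active means mean percent activation across replicates above the confirmation screen cutoff of 4.91%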
GPR119 ag = counter-screen for GPR151 activators: effect on human GPR119; shares compounds with GPR151 ag; GPR119 PathHunter beta-arrestin cells, luminescence, 90 min; 0 = compound-well median, 100 = enzyme-acceptor control; activation, % at 11.2 µM; actives 0.3% (n = 6,700); AID 1508611;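 active means mean percent activation in the counterscreen above 29.09%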;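 further: counterscreen on off-target GPR119 to flag nonselective hits from the GPR151 activator screen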
Starred values were filed as active, the others as inactive; ! = not active in a repeat.

Screening COc1ccc2cc(CN(CCCO)C(=O)c3ccc(C)cc3)c(=O)[nH]c2c1 returned TEAD-YAP inh -4, GPR151 ag 5.5*, MITF primary 4, FBW7 act 0, GPR151 conf act 1 and GPR119 ag 6.
O=C(Nc1ccccc1F)C1CCN(C(=O)Cc2ccccc2)CC1 was read as TEAD-YAP inh 1, GPR151 ag 5.4*, MITF primary 3, FBW7 act 0, GPR151 conf act -1 and GPR119 ag -12.
Screening COCC1CCCCN1C(=O)CCc1nnc(Cc2ccc(-c3ccccc3)cc2)o1 (stereo not given) returned TEAD-YAP inh -14, GPR151 ag 2, MITF primary -23 and FBW7 act 0.
For Cc1ccc(S(=O)(=O)N(C)CC(=O)OCc2cc([N+](=O)[O-])cc3c2OCOC3)cc1 the results were TEAD-YAP inh 8, GPR151 ag 8.1*, MITF primary 4, FBW7 act 0, GPR151 conf act 0 and GPR119 ag -2.
Screening COc1ccc(CCNc2ccnc(-c3ccc(C(=O)NC4CC4)cc3)n2)cc1 returned TEAD-YAP inh 33*, GPR151 ag 5.5*, MITF primary 10, FBW7 act 0, GPR151 conf act 0 and GPR119 ag -5.
`O=C(Nc1c2c(nn1-c1ccc(F)cc1)CSC2)c1ccc(Br)o1` gave TEAD-YAP inh 11, GPR151 ag 2, MITF primary 6 and FBW7 act 0.
`Cc1cc(NC(=S)N(CCCN2CCCC2)Cc2cccs2)ccc1Cl` gave TEAD-YAP inh -6, GPR151 ag 1, MITF primary -71 and FBW7 act 0.
For COCCO[C@H]1[C@H](NC(=O)C(C)C)c2ccccc2C12CCN(C(=O)CCC(C)C)CC2 the results were TEAD-YAP inh 4, GPR151 ag 5.2*, MITF primary 21, FBW7 act 0, GPR151 conf act 0 and GPR119 ag 8.
For O=C1CC(c2cccs2)CC2=C1C(c1cccc(C(F)(F)F)c1)Nc1ccccc1N2 (stereo not given) the results were TEAD-YAP inh 16, GPR151 ag 2, MITF primary 13 and FBW7 act 0.
O=C(Nc1cc(Cl)ccc1O)C1CC(c2ccccc2O)=NO1 (stereo not given) was read as TEAD-YAP inh 2, GPR151 ag 0, MITF primary -4 and FBW7 act 0.
Screening CCOC(=O)c1ccc(NC(=O)CSCC(=O)O)cc1 returned TEAD-YAP inh -2, GPR151 ag 0, MITF primary -11 and FBW7 act 0.
For CCc1ccc(-c2cc(C(=O)Nc3ccc(C(=O)OC)cc3)c3ccccc3n2)cc1 the results were TEAD-YAP inh 2, GPR151 ag 1, MITF primary 7 and FBW7 act 0.
`O=Cc1ccc(-c2nccnc2NS(=O)(=O)c2cccc(Cl)c2)cc1` gave TEAD-YAP inh 9, GPR151 ag 5.0*, MITF primary 8, FBW7 act 0, GPR151 conf act 0 and GPR119 ag -6.
O=C(c1cnc(N2CCN(c3ncccn3)CC2)c2ccccc12)N1CCCC1 was read as TEAD-YAP inh -8, GPR151 ag -1, MITF primary 4 and FBW7 act 0.
COc1ccc(-c2noc(CC(=O)NCc3ccc(Cl)cc3)n2)cc1 was read as TEAD-YAP inh -2, GPR151 ag -2, MITF primary 8 and FBW7 act 0.
COc1cc(/C=c2\sc3nc(-c4ccncc4)nn3c2=O)ccc1OC(C)=O was read as TEAD-YAP inh -3, GPR151 ag 4.9*, MITF primary 7, FBW7 act 0, GPR151 conf act 2 and GPR119 ag -1.
`O=C(OCCN1CCOCC1)c1cccc(Br)c1` gave TEAD-YAP inh -28, GPR151 ag 8.3*, MITF primary -3, FBW7 act 0, GPR151 conf act -1 and GPR119 ag -12.
For COc1ccc(OC)c(/C=C2/C(=O)NC(=O)N(c3ccc(Cl)cc3)C2=O)c1 the results were TEAD-YAP inh -11, GPR151 ag 1, MITF primary 3 and FBW7 act 0.
Screening COc1ccccc1NC1CC(=O)N(c2ccc(Br)cc2)C1=O (stereo not given) returned TEAD-YAP inh 6, GPR151 ag 0, MITF primary -5 and FBW7 act 0.
Cc1ccccc1CNC(=O)C(C)SCc1ccccc1 (stereo not given) was read as TEAD-YAP inh 5, GPR151 ag 0, MITF primary 3 and FBW7 act 1.
For CC(C)CC(C(=O)N1CCCCCC1)N1Cc2ccccc2C1=O (stereo not given) the results were TEAD-YAP inh 4, GPR151 ag 0, MITF primary 0 and FBW7 act 0.
Screening O=C(CN(CC1CCCO1)C(=O)CCC(=O)Nc1nccs1)NCc1ccccc1 (stereo not given) returned TEAD-YAP inh 2, GPR151 ag 9.4*, MITF primary 0, FBW7 act 0, GPR151 conf act 1 and GPR119 ag 4.
For CCOC(=O)N1CCN(c2cc(N3CCN(C)CC3)c(F)cc2[N+](=O)[O-])CC1 the results were TEAD-YAP inh 5, GPR151 ag 8.3*, MITF primary 19, FBW7 act 0, GPR151 conf act 0 and GPR119 ag -2.
`O=C(O)c1ccc(-c2cnc3ccc(NCc4ccc5c(c4)OCO5)nn23)cc1` gave TEAD-YAP inh -3, GPR151 ag -1, MITF primary -16 and FBW7 act 0.
Cc1oc(-c2ccccc2Cl)nc1CSCC(=O)NC(C)(C)C was read as TEAD-YAP inh -23, GPR151 ag 5.2*, MITF primary 5, FBW7 act 0, GPR151 conf act 1 and GPR119 ag -1.
`CCC(C)(C)C1CCc2c(sc(NC(=O)c3ccccc3OC)c2C(N)=O)C1` (stereo not given) gave TEAD-YAP inh -3, GPR151 ag 8.1*, MITF primary -3, FBW7 act 0, GPR151 conf act 0 and GPR119 ag 5.
`COc1ccc(Cl)cc1NS(=O)(=O)c1cc(C)ccc1OC` gave TEAD-YAP inh -2, GPR151 ag 0, MITF primary 3 and FBW7 act 0.
Screening Fc1ccc2c(c1)nc(NC1CCCCC1)c1nccn12 returned TEAD-YAP inh 2, GPR151 ag 5.1*, MITF primary 0, FBW7 act 0, GPR151 conf act -1 and GPR119 ag -2.
Nc1ccc2c(c1)ncn2CCc1ccccc1 was read as TEAD-YAP inh -2, GPR151 ag 0, MITF primary -6 and FBW7 act 0.

High-throughput results from PubChem BioAssay.
